± gives the standard deviation.
Assays:
Details in all cases: modulator concentration 10 µM
[1] = test system: RAW-Dual (murine macrophage reporter line); assay: NF-kB reporter (SEAP) activity fold change vs agonist alone; higher = enhanced NF-kB activity
Summary of the method: (§1)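 In 384-well plates holding 50 000 RAW-Dual murine macrophage reporter cells per well, compound at 10 μM final was pre-incubated for 1 hour at 37 °C, after which a PRR agonist was added overnight. Supernatant SEAP read with QUANTI-Blue at 620 nm absorbance reported NF-κB, and Lucia luciferase read with QUANTI-Luc luminescence reported IRF. Fold change values come from dividing each reporter signal by the mean of agonist-only control wells on the same plate, averaged over replicate plates with propagated errors.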

[2] = test system: RAW-Dual (murine macrophage reporter line); assay: IRF reporter (Lucia luciferase) activity fold change vs agonist alone; higher = enhanced IRF activity
Summary of the method: as §1

[3] = test system: RAW-Dual (murine macrophage reporter line); assay: viability score (confluency relative to resting cells, overnight) (fraction); higher = more viable, active = viable (0.7 or more)
Summary of the method: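 Confluency was the readout: RAW-Dual macrophages were imaged with IncuCyte after an overnight exposure to compound at 10 μM final. IncuCyte software produced two masks over all imaged wells. The viability score expresses confluency against resting cells, and both masks had to exceed 70% of resting cells for a compound to meet the cutoff.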

[4] = agonist: CpG ODN 1826 0.5 ug/mL

Compound | NF-kB reporter [1, 4] | NF-kB reporter ([1]; agonist: LPS 0.1 ug/mL) | NF-kB reporter ([1]; agonist: MPLA […]) | IRF reporter ([2]; agonist: 3'3'-cGAMP 10 ug/mL) | IRF reporter ([2]; agonist: LPS 0.1 ug/mL) | IRF reporter ([2]; agonist: MPLA […]) | viability score [3]
CCN(CCO)CCCC(C)Nc1ccnc2cc(Cl)ccc12.O=S(=O)(O)O (configuration not stated) | 0.877 ± 0.037 | 0.984 ± 0.08 | 1.44 ± 0.24 | 0.984 ± 0.049 | 1.08 ± 0.28 | 1.15 ± 0.42 | 1 (active)
CC(=O)c1ccc(NC(=O)CSc2ccc(-c3ccc4c(c3)OCO4)nn2)cc1 | 0.846 ± 0.28 | 1.04 ± 0.096 | 0.981 ± 0.11 | 0.955 ± 0.034 | 1.02 ± 0.2 | 1.03 ± 0.11 | 0.99 (active)
O=C(c1ccc2ccccc2n1)N1CCc2ncncc2C1 | 1.08 ± 0.054 | 1.04 ± 0.083 | 0.862 ± 0.044 | 0.956 ± 0.063 | 1.09 ± 0.18 | 1.11 ± 0.27 | 1.01 (active)
COc1c(C)c2c(c(O)c1C/C=C(\C)CCC(=O)O)C(=O)OC2 | 0.602 ± 0.047 | 0.146 ± 0.007 | 0.352 ± 0.032 | 0.453 ± 0.03 | 1.13 ± 0.066 | 1.31 ± 0.11 | 0.587 (inactive)
C[C@@H](Oc1cc(-c2cnn(C3CCNCC3)c2)cnc1N)c1c(Cl)ccc(F)c1Cl | 0.149 ± 0.026 | 0.423 ± 0.2 | 1.47 ± 0.12 | 0.0546 ± 0.0028 | 0.165 ± 0.074 | 0.128 ± 0.02 | 0.0221 (inactive)
CCOc1ccc(CN(CCc2ccc3c(c2)OCO3)Cc2ccc3ccccc3c2)cc1 | 0.733 ± 0.083 | 0.954 ± 0.063 | 0.781 ± 0.053 | 0.197 ± 0.0058 | 1.54 ± 0.2 | 1.2 ± 0.16 | 0.989 (active)
CCCc1nc2ccccc2c(NC(=O)CN2CCOCC2)c1CC.O=C(O)C(=O)O | 1.01 ± 0.078 | 1.12 ± 0.093 | 1.01 ± 0.059 | 1 ± 0.048 | 1.48 ± 0.27 | 1.16 ± 0.13 | 1 (active)
Cc1nc2n(c(=O)c1CCN1CCC(c3noc4cc(F)ccc34)CC1)CCCC2O (configuration not stated) | 1.11 ± 0.27 | 1.14 ± 0.071 | 0.997 ± 0.11 | 0.902 ± 0.038 | 1.26 ± 0.14 | 1.14 ± 0.11 | 1 (active)
CCCN(CCC)CCc1cccc2c1CC(=O)N2.Cl | 0.998 ± 0.079 | 0.945 ± 0.046 | 1.03 ± 0.074 | 0.926 ± 0.071 | 0.925 ± 0.037 | 0.912 ± 0.083 | 0.997 (active)
CC(=O)O.CCN(CC)CC#CC1(O)CCCCC1 | 0.854 ± 0.083 | 0.981 ± 0.058 | 0.914 ± 0.059 | 0.902 ± 0.078 | 1.21 ± 0.14 | 1.06 ± 0.07 | 1.01 (active)
N#CC(=Cc1cc(Cl)ccc1OCc1c(F)cccc1Cl)c1nn(CCO)c(N)c1C#N | 1.37 ± 0.12 | 1.19 ± 0.072 | 0.806 ± 0.063 | 0.497 ± 0.03 | 0.931 ± 0.11 | 0.787 ± 0.049 | 0.164 (inactive)
Br.Cc1ccc(Sc2ccccc2N2CCNCC2)c(C)c1 | 0.328 ± 0.078 | 0.944 ± 0.11 | 1.78 ± 0.15 | 0.491 ± 0.057 | 1.27 ± 0.32 | 1.03 ± 0.12 | 0.527 (inactive)
O=C(COC(=O)c1ccc(Cl)c([N+](=O)[O-])c1)c1ccc(Cl)cc1 | 0.942 ± 0.072 | 0.978 ± 0.081 | 0.99 ± 0.093 | 0.929 ± 0.035 | 1.22 ± 0.18 | 1.36 ± 0.29 | 1.01 (active)
COCCCNC(=O)C1CCCN(c2ccc(Sc3ccc(Br)cc3)nn2)C1 (configuration not stated) | 0.99 ± 0.1 | 1.1 ± 0.095 | 1.15 ± 0.11 | 0.84 ± 0.03 | 0.966 ± 0.076 | 0.779 ± 0.2 | 0.993 (active)
CC1=NN(C(=O)CCCc2ccccc2)C(O)(c2ccc(Cl)cc2)C1 (configuration not stated) | 0.923 ± 0.1 | 1 ± 0.13 | 1.02 ± 0.049 | 0.899 ± 0.2 | 1.1 ± 0.065 | 1.13 ± 0.15 | 0.999 (active)
COc1cccc(CC(=O)Nc2ccc(CC(=O)N3CCC(O)CC3)cc2)c1 | 1.07 ± 0.35 | 1.06 ± 0.091 | 1.06 ± 0.074 | 0.884 ± 0.03 | 1.1 ± 0.13 | 1.37 ± 0.19 | 0.945 (active)
Cc1ccsc1C(=CCCN1CCC[C@@H](C(=O)O)C1)c1sccc1C | 1.06 ± 0.084 | 1.06 ± 0.053 | 0.972 ± 0.033 | 0.857 ± 0.056 | 0.961 ± 0.05 | 0.732 ± 0.082 | 0.997 (active)
CN1CC(=O)N2[C@H](c3ccc4c(c3)OCO4)c3[nH]c4ccccc4c3C[C@@H]2C1=O | 0.821 ± 0.2 | 1.05 ± 0.23 | 0.976 ± 0.056 | 0.869 ± 0.026 | 1.01 ± 0.24 | 0.922 ± 0.08 | 0.981 (active)
CCN(CC)c1ccc(C=NNC(=O)c2ccncc2)c(O)c1 | 2.56 ± 0.2 | 1.66 ± 0.13 | 5.41 ± 0.24 | 0.888 ± 0.12 | 1.29 ± 0.084 | 1.35 ± 0.14 | 0.695 (inactive)
Cl.OC(CCN1CCCCC1)(c1ccccc1)C1CCCCC1 (configuration not stated) | 0.338 ± 0.034 | 1.01 ± 0.081 | 1.11 ± 0.075 | 1.03 ± 0.058 | 1.11 ± 0.19 | 1.08 ± 0.34 | 1.01 (active)
COc1cccc(C=Nc2cccc([N+](=O)[O-])c2C)c1O | 0.661 ± 0.054 | 0.906 ± 0.066 | 0.978 ± 0.035 | 0.903 ± 0.077 | 0.93 ± 0.088 | 0.948 ± 0.17 | 1 (active)
COc1ccc(S(=O)(=O)NCc2cccnc2-c2cnn(C)c2)cc1Cl | 1.1 ± 0.055 | 1.15 ± 0.12 | 1.04 ± 0.06 | 1.17 ± 0.058 | 1.11 ± 0.072 | 1.04 ± 0.19 | 0.999 (active)
Cc1ccc(C(C)C)c(Oc2ccccc2NC(=O)c2cc(I)cc(I)c2O)c1 | 0.995 ± 0.066 | 0.985 ± 0.082 | 0.924 ± 0.071 | 0.915 ± 0.035 | 1.44 ± 0.092 | 1.27 ± 0.25 | 1 (active)
COC(CNC(=O)c1cccc(Cl)c1)c1ccccc1C (configuration not stated) | 0.774 ± 0.038 | 0.876 ± 0.092 | 0.958 ± 0.075 | 0.965 ± 0.059 | 1.22 ± 0.23 | 1.37 ± 0.34 | 0.999 (active)
Cc1cc(Nc2cc(CN3CCOCC3)c3nc(C)c(Cc4ccc(Cl)cc4F)n3n2)[nH]n1 | 2.15 ± 0.29 | 1.46 ± 0.39 | 1.59 ± 0.13 | 0.291 ± 0.025 | 0.884 ± 0.16 | 2.72 ± 0.31 | 0.0653 (inactive)
CC1CC(=O)C2=C(C1)OC(N)=C(C#N)C2c1ccc(Cl)cc1 (configuration not stated) | 0.905 ± 0.093 | 1.06 ± 0.075 | 0.928 ± 0.042 | 0.721 ± 0.03 | 1 ± 0.07 | 0.909 ± 0.13 | 0.992 (active)

— the supplement of paper PMC10646978
